Results filed as inconclusive are left out. Calls of active or inactive are those of the source. Unless noted, the call rests on the fitted dose curve; in most records, active means well fitted curve in the direction sought with a large enough effect in the repeat runs; inconclusive means weak or mixed curves; inactive means no such curve, though single readings can be large; an effect the other way counts as inactive or inconclusive.
Key:
[1] = qHTS assay to test for compound auto fluorescence at 535 nm (green) in HEK293 cells (AID 720680); conditions: green autofluorescence 485/535 nm; series mostly up to 91.3 µM
[2] = qHTS assay to test for compound auto fluorescence at 460 nm (blue) in HEK293 cell free culture (AID 720681); conditions: cell-free medium, autofluorescence 405/460 nm (blue); series mostly up to 91.3 µM
Procedure, shortened: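 Test compounds were pinned into cell-free culture medium (DMEM with 10% FBS) and fluorescence was read directly at Ex/Em 405/460 nm. Signals were expressed as fluorescence equivalents of triamterene, with DMSO vehicle as control.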

[3] = qHTS assay to test for compound auto fluorescence at 535 nm (green) in HEK293 cell free culture (AID 720682); conditions: cell-free medium, green autofluorescence 485/535 nm; series mostly up to 91.3 µM
Procedure, shortened: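 Using fluorescein as calibrant, autofluorescence was quantified at 485/535 nm in cell-free DMEM containing 10% FBS after pintool addition of compound or vehicle.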

[4] = qHTS assay to test for compound auto fluorescence at 590 nm (red) in HEK293 cell free culture (AID 720683); conditions: cell-free medium autofluorescence, Ex540/Em590 red; series mostly up to 91.3 µM
Procedure, shortened: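 Tox21 10K library compounds were pinned into cell-free DMEM with 10% FBS and fluorescence was read at excitation 540 nm. Activity is expressed as Rose Bengal sodium equivalency.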

[5] = qHTS assay to test for compound auto fluorescence at 590 nm (red) in HepG2 cell free culture (AID 720684); conditions: cell-free medium autofluorescence, red 540/590 nm; series mostly up to 91.3 µM
Procedure, shortened: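 Ex 540 / Em 590 nm read of compound in cell-free MEM (10% FBS). Rose Bengal sodium reference.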

[6] = qHTS assay to test for compound auto fluorescence at 460 nm (blue) in HepG2 cell free culture (AID 720685); conditions: Cell-free culture medium, blue autofluorescence 405/460 nm; series mostly up to 91.3 µM
Procedure, shortened: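 Cell-free plates of MEM plus 10% FBS received 23 nL compound or DMSO vehicle; blue-channel (405/460 nm) intensity scored against triamterene as reference fluorophore.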

[7] = qHTS assay to test for compound auto fluorescence at 460 nm (blue) in HepG2 cells (AID 720687); conditions: autofluorescence 405/460 nm, 1 h; series mostly up to 91.3 µM
Procedure, shortened: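 Cells (2,000/well in MEM with 10% FBS) attached overnight at 37 C, then were exposed to compound or DMSO for 1 hr at 37 C, 5% CO2. Fluorescence read at Ex/Em 405/460 nm, expressed as triamterene-equivalent signal.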

[8] = qHTS assay to identify small molecule antagonists of the glucocorticoid receptor (GR) signaling pathway - cell viability counter screen (AID 720693); conditions: GR-bla HeLa viability, CellTiter-Glo luminescence, 18 h, with 5 nM dexamethasone present; series mostly up to 58.5 µM; further: nearly all actives have a fitted effect of over 55% in size
[9] = qHTS assay for identifying genotoxic compounds that show differential cytotoxicity against isogenic chicken DT40 cell lines with known DNA damage response pathways - wild type cell line (AID 743012); conditions: DT40 wild type chicken cells viability, CellTiter-Glo, 40 h; series mostly up to 68.4 µM; further: nearly all actives have a fitted effect of over 60% in size
Procedure, shortened: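 300 wt DT40 cells/well; cpd (DMSO) pintool-transferred after ~0.5 h at 37 C/5% CO2; 40 h incubation; CellTiter-Glo added, 30 min RT; luminescence read.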

[10] = qHTS assay for identifying genotoxic compounds that show differential cytotoxicity against isogenic chicken DT40 cell lines with known DNA damage response pathways - Rev3 mutant cell line (AID 743014); conditions: chicken DT40 Rev3-/- viability, CellTiter-Glo, 40 h; series mostly up to 68.4 µM; further: nearly all actives have a fitted effect of over 55% in size
[11] = qHTS assay for identifying genotoxic compounds that show differential cytotoxicity against isogenic chicken DT40 cell lines with known DNA damage response pathways - Rad54/Ku70 mutant cell line (AID 743015); conditions: DT40 Rad54/Ku70 mutant viability, CellTiter-Glo, 40 h; series mostly up to 66.8 µM; further: nearly all actives have a fitted effect of over 60% in size
[12] = qHTS assay to identify small molecule antagonists of the androgen receptor (AR) signaling pathway - cell viability counter screen (AID 743033; further: nearly all actives have a fitted effect of over 45% in size); conditions: AR-bla HEK293 viability, CellTiter-Glo luminescence, 16 h; series mostly up to 58.5 µM
[13] = qHTS assay to identify small molecule antagonists of the androgen receptor (AR) signaling pathway using the MDA cell line - cell viability counter screen (AID 743041; further: nearly all actives have a fitted effect of over 45% in size); conditions: MDA-kb2 viability, CellTiter-Fluor, 16 h, cells co-treated with R1881 androgen agonist; series mostly up to 70.3 µM
Procedure, shortened: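 In this qHTS counter assay, fluorescence intensity after CellTiter-Fluor addition indicated viability of MDA-kb2 AR-luc cells given compounds and R1881 for 16 h at 37C.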

[14] = qHTS assay to identify small molecule antagonists of the thyroid receptor (TR) signaling pathway - cell viability counter screen (AID 743064); conditions: GH3.TRE-Luc viability, CellTiter-Fluor, 24 h; series mostly up to 70.3 µM; further: nearly all actives have a fitted effect of over 50% in size
Procedure, shortened: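 Counter screen for cytotoxicity: compound plus T3 (1 nM final) on GH3.TRE-Luc cells, 23.5 h at 37 °C, then fluorescence viability readout with CellTiter-Fluor.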

[15] = target: Glucocorticoid receptor (Homo sapiens) (UniProt P04150); assay: qHTS assay to identify small molecule agonists of the glucocorticoid receptor (GR) signaling pathway (AID 720691; active means well fitted activation curve with a large enough effect in the signal ratio in the repeat runs, not every such curve was filed as active; the % refers to the signal ratio); conditions: GR-bla HeLa, beta-lactamase reporter ratio, 18 h; series mostly up to 62.4 µM
Chain of Glucocorticoid receptor (Homo sapiens) (P04150 whole entry, looked up): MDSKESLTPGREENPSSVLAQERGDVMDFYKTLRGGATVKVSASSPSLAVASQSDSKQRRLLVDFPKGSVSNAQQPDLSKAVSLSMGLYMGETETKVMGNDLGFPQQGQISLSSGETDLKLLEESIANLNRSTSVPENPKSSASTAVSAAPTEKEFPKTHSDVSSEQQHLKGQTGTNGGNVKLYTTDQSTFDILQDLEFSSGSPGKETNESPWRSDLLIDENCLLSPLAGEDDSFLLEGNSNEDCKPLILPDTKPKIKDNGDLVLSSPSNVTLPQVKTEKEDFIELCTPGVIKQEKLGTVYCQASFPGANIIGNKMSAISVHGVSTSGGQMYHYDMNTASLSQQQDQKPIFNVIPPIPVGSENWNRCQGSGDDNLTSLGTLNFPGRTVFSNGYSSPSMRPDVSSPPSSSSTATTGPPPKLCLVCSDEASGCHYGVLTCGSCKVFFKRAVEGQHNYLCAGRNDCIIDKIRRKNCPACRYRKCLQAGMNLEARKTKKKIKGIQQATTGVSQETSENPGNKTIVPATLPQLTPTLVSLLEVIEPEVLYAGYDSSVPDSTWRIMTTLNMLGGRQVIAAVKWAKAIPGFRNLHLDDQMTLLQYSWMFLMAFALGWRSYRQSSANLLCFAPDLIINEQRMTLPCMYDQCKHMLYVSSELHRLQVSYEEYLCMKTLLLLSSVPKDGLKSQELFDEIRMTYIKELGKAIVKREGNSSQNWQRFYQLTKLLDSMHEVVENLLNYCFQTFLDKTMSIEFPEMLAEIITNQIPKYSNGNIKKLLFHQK
Procedure, shortened: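 A HeLa cervical cancer line expressing GR and a glucocorticoid response element-driven beta-lactamase gene is treated with compounds for 18 h; LiveBLAzer B/G FRET substrate is then applied and fluorescence read.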

[16] = target: Glucocorticoid receptor (Homo sapiens) (UniProt P04150); assay: qHTS assay to identify small molecule antagonists of the glucocorticoid receptor (GR) signaling pathway (AID 720692; active means well fitted inhibition curve with a large enough effect in the signal ratio in the repeat runs, not every such curve was filed as active; the % refers to the signal ratio); conditions: GR-bla HeLa, beta-lactamase FRET ratio, dexamethasone-stimulated, 18 h; series mostly up to 58.5 µM
Procedure, shortened: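 GRE-bla HeLa line, dex-stimulated (5 nM final). Compound exposure 18 h, 37 C. Beta-lactamase FRET read after 2 h RT substrate.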

[17] = target: Androgen receptor (Homo sapiens) (UniProt P10275); assay: qHTS assay to identify small molecule antagonists of the androgen receptor (AR) signaling pathway (AID 743035; active means well fitted inhibition curve with a large enough effect in the signal ratio in the repeat runs, not every such curve was filed as active; the % refers to the signal ratio); conditions: HEK293 AR-UAS-bla, R1881-stimulated, beta-lactamase FRET, 16 h; series mostly up to 58.5 µM
Chain of Androgen receptor (Homo sapiens) (P10275 whole entry, looked up): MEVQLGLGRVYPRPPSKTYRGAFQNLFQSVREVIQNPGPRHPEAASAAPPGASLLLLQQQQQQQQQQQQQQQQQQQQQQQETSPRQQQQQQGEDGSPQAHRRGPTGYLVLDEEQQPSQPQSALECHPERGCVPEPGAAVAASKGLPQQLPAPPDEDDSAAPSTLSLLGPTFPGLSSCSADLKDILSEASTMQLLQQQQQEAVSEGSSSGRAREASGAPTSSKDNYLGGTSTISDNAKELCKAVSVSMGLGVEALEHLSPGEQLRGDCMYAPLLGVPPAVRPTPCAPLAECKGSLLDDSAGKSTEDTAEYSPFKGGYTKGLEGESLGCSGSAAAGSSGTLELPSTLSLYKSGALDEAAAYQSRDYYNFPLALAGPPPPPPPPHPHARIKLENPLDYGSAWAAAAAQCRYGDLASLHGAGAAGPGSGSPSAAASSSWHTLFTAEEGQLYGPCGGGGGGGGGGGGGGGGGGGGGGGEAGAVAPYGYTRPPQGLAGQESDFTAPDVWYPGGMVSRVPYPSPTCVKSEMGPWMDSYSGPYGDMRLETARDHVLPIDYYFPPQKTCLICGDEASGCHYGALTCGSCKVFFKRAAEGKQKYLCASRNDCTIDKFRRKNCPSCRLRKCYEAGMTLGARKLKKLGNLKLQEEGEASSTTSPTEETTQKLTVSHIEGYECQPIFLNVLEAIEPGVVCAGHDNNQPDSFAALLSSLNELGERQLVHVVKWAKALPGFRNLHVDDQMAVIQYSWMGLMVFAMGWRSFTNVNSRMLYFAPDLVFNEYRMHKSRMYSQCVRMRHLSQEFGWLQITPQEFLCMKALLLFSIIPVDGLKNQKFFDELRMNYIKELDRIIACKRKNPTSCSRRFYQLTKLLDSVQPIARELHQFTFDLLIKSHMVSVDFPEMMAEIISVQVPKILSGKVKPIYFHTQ
Procedure, shortened: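 In this cell-based reporter screen, compounds were tested in concentration series against R1881-activated HEK293 cells expressing beta-lactamase under UAS control; after 16 h at 37C, FRET substrate was added and fluorescence read 2 h later.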

[18] = target: Androgen receptor (Homo sapiens) (UniProt P10275); assay: qHTS assay to identify small molecule agonists of the androgen receptor (AR) signaling pathway (AID 743036; active means well fitted activation curve with a large enough effect in the signal ratio in the repeat runs, with a control signal flat, not every such curve was filed as active; the % refers to the signal ratio); conditions: HEK293 AR-UAS-bla GripTite, beta-lactamase FRET ratio, 16 h; series mostly up to 62.4 µM
Procedure, shortened: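 In this Tox21 qHTS, 2,000 HEK293 AR-bla cells per well were incubated with compounds for 16 h at 37C and 5% CO2. Fluorescence intensity was recorded 2 h after adding LiveBLAzer B/G FRET substrate at room temperature.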

[19] = target: Androgen receptor (Homo sapiens) (UniProt P10275); assay: qHTS assay to identify small molecule agonists of the androgen receptor (AR) signaling pathway using the MDA cell line (AID 743040; further: nearly all actives have a fitted effect of over 20% in size); conditions: MDA-kb2 AR-luc cells, MMTV luciferase, 16 h; series mostly up to 70.3 µM
Procedure, shortened: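 Cell-based luciferase reporter: MDA-kb2, MMTV promoter (AR + GR response elements). 16 h compound exposure at 37C; ONE-Glo, 30 min RT, luminescence.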

Measured: Potency

O=S(=O)(O)NC1CCCCC1
not listed: [15] | [16] | [17] | [18] | [19]
inactive: all other assays above

Cn1cc[nH]c1=S
not listed: [15] | [16] | [17] | [18] | [19]
inactive: all other assays above

O=S(=O)(O)c1ccc2cc(O)ccc2c1
not listed: [17] | [18] | [19]
inactive: all other assays above

O=C1NC(=O)c2ccccc21
not listed: [15] | [16] | [17] | [18] | [19]
inactive: all other assays above

O=C(O)c1cccc([N+](=O)[O-])c1
not listed: [17] | [18] | [19]
inactive: all other assays above

CC(C)[C@@H]1CC[C@@H](C)C[C@H]1O
not listed: [15] | [16]
inactive: all other assays above

O=C(c1ccccc1)C(O)c1ccccc1 (configuration not stated)
not listed: [17] | [18] | [19]
inactive: all other assays above

From PubChem BioAssay (Tox21)
